GDH-TPI counter-1: counter-screen for M. tuberculosis FBA inhibitors: GDH-TPI coupled enzymes. GDH-TPI coupled enzyme counterscreen, NADH absorbance. inhibition, % at 4.8 µM. actives 1.2% (n = 360,000). AID 588335; in the data active means inhibition above about 30%
Mtb hypoxia inh: Mtb hypoxia fluorescent reporter inhibition; M. tuberculosis hypoxia-regulated fluorescent reporter, fluorescence; fluorescence inhibition, % (concentration not given with the values); actives 0.1% (n = 300,000); AID 1159583; in the data active means fluorescence inhibition mostly above about 23%, no sharp cut-off; inactive means mostly below about 17%
FBA Mtb inh: inhibits M. tuberculosis FBA enzyme | actives 2.3% (n = 360,000) | inhibition, % at 1 µM | purified M. tuberculosis FBA, fluorescence read-out | P9WQA3
Rv3671c inh: Rv3671c (M. tuberculosis) protease inhibition; actives 0.048% (n = 320,000); inhibition, % at 5.96 µM; P9WHR9; in the data active means inhibition above about 38%;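 further: extracellular domain of Rv3671c used as enzyme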
Target sequence (P9WHR9 whole entry, looked up, the tested form may be a part): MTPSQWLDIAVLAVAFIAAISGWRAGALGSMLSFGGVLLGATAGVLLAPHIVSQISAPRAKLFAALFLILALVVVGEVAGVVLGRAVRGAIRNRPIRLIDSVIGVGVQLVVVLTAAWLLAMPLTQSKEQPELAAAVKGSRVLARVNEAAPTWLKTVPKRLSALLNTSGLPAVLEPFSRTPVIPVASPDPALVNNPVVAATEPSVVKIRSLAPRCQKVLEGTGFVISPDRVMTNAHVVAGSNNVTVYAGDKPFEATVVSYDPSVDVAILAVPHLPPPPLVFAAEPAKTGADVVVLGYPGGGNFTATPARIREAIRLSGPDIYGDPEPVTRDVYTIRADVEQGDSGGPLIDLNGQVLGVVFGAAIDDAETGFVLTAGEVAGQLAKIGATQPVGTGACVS
UGM FP inh: blocks M. tuberculosis UGM enzyme | purified UGM, fluorescence polarization probe displacement | inhibition, % at 10 µM | AID 504406 | actives 0.06% (n = 320,000); in the data active means inhibition above about 10%, passing the limit was not always enough
FadD28 FP inh: M. tuberculosis FadD28 bisubstrate binding inhibition; AID 588549; FadD28 bisubstrate probe binding, fluorescence polarization; inhibition, % at 12.5 µM; actives 0.22% (n = 360,000); in the data active means inhibition above about 8.5%, passing the limit was not always enough
Mtb FBA confirm: Mtb FBA inhibition, confirmed; shares compounds with FBA Mtb inh; AID 651616; purified M. tuberculosis FBA, fluorescence read-out; inhibition, % at 1 µM; actives 78% (n = 5,600)
GDH-TPI counter-2: GDH-TPI inhibition counter-screen for FBA inhibitors | shares compounds with FBA Mtb inh | actives 81% (n = 5,600) | inhibition, % at 1 µM | GDH-TPI coupled enzyme counterscreen, fluorescence; in the data active means inhibition above about 10%
GDH-TPI dose: GDH-TPI dose response counter-screen for Mtb FBA; actives 79% (n = 170); GDH-TPI coupled enzyme assay, fluorescence, artifact counterscreen; IC50, µM; shares compounds with FBA Mtb inh; AID 652145; call rule not given here
A number is an active result; - = inactive; . = no result shown; + = active, no number. Compounds with a hit are over-represented: about 3.5% of the library has one in this group of screens. Unless noted, no stated cut-off is given here; in the data, active means inhibition above about 27%; inactive means the rest.

SMILES	GDH-TPI counter-1	Mtb hypoxia inh	FBA Mtb inh	Rv3671c inh	UGM FP inh	FadD28 FP inh	Mtb FBA confirm	GDH-TPI counter-2	others
CC1(C)OC2C(CO)OC(n3c(N4CCCCC4)nc4c(N)ncnc43)C2O1 (centres undefined)	.	-	.	.	.	.	.	.
CCc1cc(=O)oc2cc(C)cc(OCC(=O)NCCN3CCOCC3)c12	-	-	60.7	-	-	-	51.6	65.9
CN(C)CCNC(=O)c1ccccc1-c1cc2ccccc2c(=O)o1	-	-	-	.	-	-	.	.
C=CCn1c(SCC(=O)NC2CCS(=O)(=O)C2)nnc1-c1cc2c(s1)CCC(CC)C2 (centres undefined)	-	-	-	-	-	-	.	.
CN1/C(=C\C(=O)COC(=O)c2ccc(O)cc2)C(C)(C)c2ccccc21	-	-	-	-	-	-	.	.
Clc1ccc(C[n+]2c(-c3ccccc3)cc(-c3ccccc3)cc2-c2ccccc2)cc1	-	.	37.6	-	-	-	-	13.4
CCCc1cc(=O)oc2cc(C)cc(OCC(=O)Nc3ccc(CN4CCOCC4)cc3)c12	-	-	43.5	-	-	-	-	-
COc1ccc(-c2cc(=Nc3ccc(C)cc3)c3ccccc3o2)cc1	-	-	29	-	-	-	108	77
COc1ccc(C2=NN(C(=S)Nc3ccccc3)C(c3ccccc3)C2)cc1 (centres undefined)	-	-	-	-	-	-	.	.
Cc1cc2nc(/C=C/c3nc4cc(C)c(C)cc4[nH]3)[nH]c2cc1C	-	.	37	-	-	-	150	85
S=c1[nH]nc(-c2ccco2)n1N=Cc1cccs1	.	-	.	.	.	.	.	.
Cc1ccccc1NC(=O)Cn1c(C)nc2ccc(N)cc2c1=O	-	-	61	-	-	-	-	-	GDH-TPI dose=2.8
O=C(Cc1ccccc1)NN=Cc1ccc2c(c1)OCO2	.	-	.	.	.	.	.	.
COc1ccc2cc(C(=O)C3CCCN(C(=O)c4cc5nc(C)cc(C)n5n4)C3)ccc2c1 (centres undefined)	-	-	75.1	-	-	-	97.5	86.9
Cc1nc2ccc(NC(=O)c3cccs3)cc2s1	-	-	-	-	-	-	.	.
CC(=NNC(=O)Cc1cccn1C)c1ccccc1	.	-	.	.	.	.	.	.
Cc1ccc(C=Nn2cc(-c3ccccc3)[nH]c2=S)s1	.	-	.	.	.	.	.	.
Nc1cccc(-c2nc3ccc(C(=O)c4ccccc4)cc3[nH]2)c1	-	-	-	-	-	-	.	.
COc1ccc(C2Nc3ccccc3C(=O)N2c2ccccc2)cc1COc1ccccn1 (centres undefined)	-	-	90	-	-	-	90	75
COc1ccc(-c2c[n+]3c4n2CCCCC4=C(c2ccccc2)C3)cc1	-	-	106	-	.	-	-	-
Nc1c(C(=O)NCC2CCCO2)c2nc3ccccc3nc2n1-c1ccccc1 (centres undefined)	-	.	108.4	-	-	-	87.4	72.6
CCN1C2=C(C(=O)CCC2)C(c2ccc(O)c(Br)c2)C2=C1CCCC2=O	-	-	-	-	-	-	.	.
O=C(Nc1ccccc1)C1=CC(c2csc3ccccc23)CC(OCc2ccc(CO)cc2)O1 (centres undefined)	.	-	.	.	.	.	.	.
O=C(Nc1cccnc1)C1Cc2c(-c3ccc4c(c3)OCO4)ccnc2O1 (centres undefined)	-	.	54.4	.	.	-	+	162.4
COc1ccc(C2=NN(c3ccccc3)C(c3cn(CCC(=O)O)nc3-c3ccccc3)C2)cc1 (centres undefined)	-	-	107.8	-	-	-	-	19.0
SMILES	GDH-TPI counter-1	Mtb hypoxia inh	FBA Mtb inh	Rv3671c inh	UGM FP inh	FadD28 FP inh	Mtb FBA confirm	GDH-TPI counter-2	others
O=C1NN=C2CCCCCCC12 (centres undefined)	-	.	29	.	.	-	85	70
CC(=O)NN1C(=O)c2ccccc2NC1c1ccccn1 (centres undefined)	-	-	27	-	-	-	-	-	GDH-TPI dose=6
CC(=NN(C)C)c1ccc(OCCOc2ccc([N+](=O)[O-])cc2)cc1	.	-	.	.	.	.	.	.
CN(Cc1ccccc1)C(=O)COC(=O)c1ccc(Cl)cc1N	-	-	50	-	-	-	101	90
CCc1ccc(-n2nc3cc(C)c(N)cc3n2)cc1	-	-	56	-	-	-	63	69
COc1ccc2nc(C)c(C(N)=O)cc2c1	-	-	-	-	-	-	.	.
Cc1ccc(NN=C2COC(C)(C)CC2=O)cc1	.	-	.	.	.	.	.	.
Cc1c(C(=O)N/N=C/c2ccc(O)c(Br)c2)sc(N)c1C#N	-	.	-	-	-	-	.	.
O=[N+]([O-])c1ccc(C=NNC(=S)Nc2ccc(F)cc2)cc1	-	-	-	.	.	-	.	.
CC(/C=C/c1ccccc1)=NNC(=O)CNC(=O)c1ccc2c(c1)OCO2	.	-	.	.	.	.	.	.
CCN(CC)S(=O)(=O)c1ccc(-c2cn3cc(Cl)ccc3n2)cc1	-	.	31.5	-	-	-	.	+
FC(F)(F)c1ccc(C2C3CN(Cc4ccc(-c5ccccc5)cc4)C(c4ccccc4)C34CC2(c2cccnc2)C4)cc1 (centres undefined)	.	-	.	.	.	.	.	.
COc1cccc(C(O)c2ncc(-c3ccccc3OC)[nH]2)c1 (centres undefined)	-	.	-	.	.	-	.	.
COc1ccc(C(=O)c2ccc(OC)c(OC)c2)cc1OC	-	-	-	-	-	-	.	.
Cc1ccccc1N(CC(=O)NC1CCCCC1)C(=O)c1csnn1	-	-	-	-	-	-	.	.
COc1cc2c(cc1OC)C(C1C(=O)CC(C)CC1=O)N(C(=O)CCl)CC2 (centres undefined)	-	-	30.9	-	-	-	-	-	GDH-TPI dose=-
COc1ccc(C(C(=O)NCC2CCCO2)N(C(=O)c2snc(C(N)=O)c2N)c2ccccc2)cc1OC (centres undefined)	-	-	-	.	.	.	.	.
Cn1c(-c2cccs2)nc2ccccc21	-	.	59	-	-	-	-	-	GDH-TPI dose=2.6
C=CCN=c1scc(C)n1N=Cc1ccc(O)c(O)c1	.	-	.	.	.	.	.	.
COc1cc([N+](=O)[O-])cc(C=NNC(=O)C(C)Nc2ccccc2C)c1O (centres undefined)	.	-	.	.	.	.	.	.
Cc1cc(OCC(=O)NCCCN2CCOCC2)c2c(C)cc(=O)oc2c1	-	-	61.1	-	-	-	137.7	141.8
CCCCCCn1c(=O)c(C(=O)NN=Cc2cccc(F)c2)c(O)c2ccccc21	.	-	.	.	.	.	.	.
